This passage reports INHIBITION results from ChEMBL document CHEMBL4513216, “Probing the Open Global Health Chemical Diversity Library for Multistage-Active Starting Points for Next-Generation Antimalarials” (ACS Infect Dis, 2020).

Out of some 68,000 compounds screened, about 2,700 (4%) showed an effect of 50% or more. What follows is part of a selection rich in strong results, with near analogues and random picks from the rest.

The assay relates to Plasmodium berghei. The assay is described as follows: Screen against P. berghei liver stage (PbLuc), transformed with Luciferase, at 2uM. It is filed as functional, HepG2. The conditions noted are these: tested at 2 uM.
On to `Cc1nc2c(c(N(C)C)n1)CCN(C(=O)c1sccc1S(N)(=O)=O)C2`, for which the INHIBITION worked out at -22.79%.
In the case of `Cc1nnc(CN2CCOC(c3ccc(Cl)cc3)C2)o1` (centres undefined), the INHIBITION came to 57.75%.
Take `CN(C)c1cc(CNCc2cccc3c2OCCO3)ccn1`: the INHIBITION is -15.64%.
`Cc1nn(C)c(N(C)C)c1CNCc1ccc(Cn2cccn2)cc1`: the INHIBITION is 44.37%.
Regarding `CC1=Nc2c(c(=O)[nH]n2C2CCCCC2)C(c2cccnc2)S1` (centres undefined), the INHIBITION came to -30.12%.
Under `COc1c(CNC(C)C(=O)NC2CCCC2)c(C)nn1C` (centres undefined) stands 60.34%; under `CNc1nc(C)c(C(=O)N2CCC(C(O)Cc3ccccc3)CC2)s1` (centres undefined), 40.88%.
Under `COc1ccc(C2=CCN(C(=O)C3CCS(=O)(=O)C3)CC2)cc1` (centres undefined) stands -7.13%; under `CCCc1nc(CNC(C)Cn2cccn2)cs1` (centres undefined), -6.71%.
For the compound `Cc1cnn(CC(C)NCc2nc(-c3ccoc3)no2)c1` (centres undefined), the INHIBITION is recorded as 59.68%.
For the compound `CC1CCN(CC(O)CNc2ccc(Cl)cn2)CC1` (centres undefined), the INHIBITION is given as 58.9%.
The result for `CCCNC(=O)C1CCCN(Cc2csc(C(C)(C)C)n2)C1` (centres undefined) reads 52.87%.
On to `COCCO[C@H]1CCN(C(=O)c2ccoc2C)[C@H]1Cc1cnn(C)c1`, for which the INHIBITION turned out to be 5.35%.
Take `O=C(N[C@@H]1CN(CC2CC2)[C@@H]2CCCO[C@@H]21)c1cscn1`: the INHIBITION is 17.24%.
Under `O=C(c1nn(-c2ccccc2F)cc1O)N1CCCCC1` stands -10.64%; under `COC1CCN(C(=O)CCc2c(C)nc3ccnn3c2C)CC1`, -3.38%; under `CCC(O)CN1CCN(C(=O)c2cc(Cl)cc3cccnc23)CC1` (centres undefined), -28.58%.
Regarding `CCc1nsc(NC2CCCn3nc(COC)nc32)n1` (centres undefined), the INHIBITION was -11.71%.
Regarding `Cc1cnc(N2CCc3ncnc(N4CCN(C)CC4)c3CC2)nc1`, the INHIBITION was 17.57%.
Take `Cc1cc2c(=O)n3c(nc2s1)CCN(C(=O)c1cnn(C)c1)CC3`: the INHIBITION is recorded as -18.04%.
With `CCn1nc(C)cc1C(=O)N1C[C@@H](CN(C)C)[C@@H](CO)C1`, the INHIBITION is 31.31%.
Turning to `Cc1csc(N2CCN(C(=O)CCc3nccs3)CC2)n1`, the INHIBITION is recorded as -18.67%.
Regarding `CN(C)C(C(=O)N1CCC(N2CCSCC2)CC1)c1ccccc1F` (centres undefined), the INHIBITION was 4.18%.
Regarding `O=C(c1ccnnc1)N1CCC2(CCN(c3ccsc3)C2=O)C1` (centres undefined), the INHIBITION stood at -12.06%.
As for `COCCN(CCN(C)C)C(=O)NC1CCc2ccccc2C1` (centres undefined), the INHIBITION amounted to 62.39%.
In the case of `CC(C)Cc1cc(C(=O)NCc2nnc[nH]2)[nH]n1`, the INHIBITION stood at 16.6%.
Under `Cc1cc(C2CCCN2C(=O)CN2C(=O)OC(C)(C)C2=O)on1` (centres undefined) stands 40.83%; under `O=C(Nc1cccc(CNCc2cccs2)c1)C1CC1`, 62.82%; under `CN(C)C(=O)N1CCN(C(=O)CCc2ccccc2)[C@H]2CS(=O)(=O)C[C@H]21`, -93.14%.
`CCCN1C[C@@H]2CC[C@H]1CN(Cc1cccc(-n3cccn3)c1)C2`: the INHIBITION is -15.64%.
As for `Cc1cnn(CC2CCCN2c2ncnc3sccc23)c1` (centres undefined), the INHIBITION is 37.87%.
Under `COc1cccc(C(=O)N2CCOCC2CN(C)C)c1OC` (centres undefined) stands 31.55%.
In the case of `Cc1ccc(-c2nc(CN3CCN(CC(=O)N(C)C)CC3)cs2)o1`, the INHIBITION is given as 4.18%.
With `CCc1cc(NCCCN(C)C2CCCC2)ncn1`, the INHIBITION is 36.22%.
As to `CCCc1cc(C(=O)N(C)Cc2cccc3cnccc23)n(C)n1`, the INHIBITION was 19.91%.
As to `CC(C)=CCN1C[C@@H]2CN(C(=O)c3cnccc3C)C[C@]2(C(=O)O)C1`, the INHIBITION stood at -9.48%.
The result for `CCCC1COCCN1Cc1ccc(NC(C)=O)cc1` (centres undefined) reads 48.17%; that for `CC(C)OCCN1CCC(C(=O)c2cc(F)ccc2F)CC1`, 50.76%.
Under `O=C1CC(c2ccc(C(=O)O)cc2)c2ncn(-c3ccccc3)c2N1` (centres undefined) stands -29.53%.
On to `CCc1nc(CNC(C)Cn2cccn2)cs1` (centres undefined), for which the INHIBITION is recorded as 55.7%.
As to `Cc1cccc2cc(C(=O)N3CCSCC3)n(C)c12`, the INHIBITION is reported as 19.04%.
Under `Cc1nc(CCN)cc(N(C)Cc2nc3ccc(F)cc3[nH]2)n1` stands -3.87%; under `c1cnn(CC2CN(CCCOc3ccc4c(c3)OCO4)CCO2)c1` (centres undefined), -14.46%.
Under `COCc1ncc(-c2nccn2CCn2cnnc2)cn1` stands -0.15%; under `CC(C)NC(=O)NCCCc1cccc(F)c1`, 78.96%.
Consider `O=C(NCCCn1ccnc1)N1CCCC1c1ccncc1` (centres undefined), for which the INHIBITION was -1.27%.
For the compound `CCc1cnc(CN(C(C)=O)C2CCN(CCc3cnn(C)c3)C2)o1` (centres undefined), the INHIBITION is 1.61%.
As to `Cc1ccccc1-c1noc(C2CC(C(C)C)=NO2)n1` (centres undefined), the INHIBITION came out at -10.37%.
For the compound `CSc1ncc(CNC(C)c2cnn(-c3ccc(F)cc3F)c2C)cn1` (centres undefined), the INHIBITION is on record as -20.35%.
The result for `CC(C)c1ccc(OCC(=O)NS(=O)(=O)c2cccnc2)cc1` reads -1.85%.
As to `Cc1ccc(SCCN(C)C(=O)c2cn(C3CCC(N)CC3)nn2)cc1` (centres undefined), the INHIBITION was found to be 40.47%.
Turning to `CCCc1cnc(C)nc1N1CCC(Cc2cccc(C(N)=O)c2)C1` (centres undefined), the INHIBITION is given as -9.75%.
Consider `Cc1nc2n(n1)CC(NCc1cnn(-c3ccccc3)n1)CC2` (centres undefined), for which the INHIBITION is 24.88%.
For `COc1cc(NCCCSc2nnc(C)s2)ncn1`, the INHIBITION is given as -29.43%.
As for `CC(C)c1ccc(S(=O)(=O)N2CCCC3(CCCN3S(C)(=O)=O)C2)cc1` (centres undefined), the INHIBITION was 42.62%.
Under `CN(C)Cc1nnc(C2CCCN(c3nc(C(N)=O)cs3)C2)n1C` (centres undefined) stands 12.29%.
Regarding `COC(=O)c1ccc(C2SC(C)=Nc3c2c(=O)[nH]n3C2CCCC2)cc1` (centres undefined), the INHIBITION is reported as -3.18%.
For `CNC(=O)C1(CCCc2ccncc2)CCCN1` (centres undefined), the INHIBITION stood at -0.51%.
`Cc1csc(N2CCCN(C(=O)c3c(C)noc3C)CC2)n1`: the INHIBITION is 24.65%.
Under `CNc1cccc(C2CCN(C(C)=O)CC2)n1` stands 28.4%.
On to `Fc1cccc(-c2nc(CN3CCOC(Cn4cncn4)C3)co2)c1` (centres undefined), for which the INHIBITION is listed as 16.51%.
As to `Fc1ccc2nc([C@H]3CCNC3)[nH]c2c1`, the INHIBITION is on record as -11.34%.
Take `Cc1nc(C(=O)N2CCOC(Cc3ccccc3)C2)co1` (centres undefined): the INHIBITION is on record as 5.76%.
Regarding `CC(CNC(=O)N1CCSCC1)Cc1cccs1` (centres undefined), the INHIBITION is reported as -49.29%.
Under `CCOCc1cc(CNC2CCCc3c2cnn3CC)ccc1OC` (centres undefined) stands 57.81%; under `Cc1c(O)cccc1C(=O)N1CCCC2(C1)C(=O)N(C)c1ccccc12` (centres undefined), -91.67%; under `Cc1ncc(CN(C)C(=O)Nc2cccc(C(=O)N3CCOCC3)c2)s1`, 15.68%.
Under `CC(=O)Nc1ccc(F)c(S(=O)(=O)NC(C)(C)C)c1` stands -1.87%.
Under `COCc1nccc(C2CCCN(Cc3ccc(SC)cc3)C2)n1` (centres undefined) stands 35.63%; under `Cc1nc(C)n(CC2CCCCN2CC(=O)Nc2nnc(C)s2)n1` (centres undefined), 19.97%.
As to `O=S(=O)(c1ccc(Cl)s1)N1CCCn2ncnc21`, the INHIBITION is on record as -49.84%.
Turning to `O=C(NCCc1ccccc1)N1CCC(C2OCCO2)CC1`, the INHIBITION is 5.92%.
Take `CC(C)NC(=O)[C@@H]1C[C@H]2OCC[C@H]2N(Cc2ccc3ccccc3n2)C1`: the INHIBITION is reported as 9.69%.
As to `Cc1nccn1C1CCCN(C(=O)c2ccc3c(c2)nnn3C)C1` (centres undefined), the INHIBITION is recorded as 1.61%.
`CCC(C(=O)Nc1ccc2nc(C)oc2c1)N1CCCC1=O` (centres undefined): the INHIBITION is reported as 14.06%.
On to `O=C(O)C1(n2ccc(-c3ccco3)n2)CCN(Cc2cccnc2)CC1`, for which the INHIBITION was -30.35%.
For the compound `COc1ccc(CNc2nnc(CC(C)(C)C)o2)cc1C#N`, the INHIBITION came out at 55.36%.
Consider `Cc1ccc(C)c(CS(=O)(=O)CC(=O)NCCCOC(C)C)c1`, for which the INHIBITION was 22.1%.
On to `Cc1noc(OCC(=O)N2CCCCC2C)n1` (centres undefined), for which the INHIBITION came to 50.32%.
Regarding `COCCN(C)CC(=O)N1C[C@@H](NC(C)=O)[C@H](c2ccc(OC)cc2)C1`, the INHIBITION is listed as 53.13%.
With `CCSC(C)c1nc(-c2ccc(C)nn2)no1` (centres undefined), the INHIBITION stood at 66.4%.
Take `CCOCC1CN(C(=O)c2ccncn2)Cc2cnn(CC)c21` (centres undefined): the INHIBITION is given as 4.99%.
In the case of `O=C(CC1CCCCC1)N1C[C@@H]2CC[C@H]1CN(Cc1cccnc1)C2`, the INHIBITION stood at 9.56%.
In the case of `Cc1nc(CN2CCN(c3nc4c(s3)c(C)nn4C)CC2)cs1`, the INHIBITION was found to be 36.88%.
Turning to `COc1ccc(-c2nnc(SC(C)C(=O)NC(C)(C)C)[nH]2)c(OC)c1` (centres undefined), the INHIBITION turned out to be -42.16%.
With `CN(C)c1cc2c(nn1)CCN(C(=O)c1cc3c(s1)CCOC3)C2`, the INHIBITION stood at 56.05%.
Under `CC(C)c1nc(CNc2ccc(CCO)cc2)cs1` stands 2.76%; under `CCC1c2ccsc2CCN1Cc1cc2c(cc1OC)OCCO2` (centres undefined), 10.03%.
As for `COCCN1CCN(Cc2cnc(C)nc2)CC1`, the INHIBITION was 17.8%.
Take `Cc1ccc(-c2nc(CN3CCOC(Cn4cccn4)C3)co2)cc1` (centres undefined): the INHIBITION is listed as 1.02%.
Turning to `Cc1ncsc1CCN(C)C(=O)CN1CCCCC1=O`, the INHIBITION amounted to 17.2%.
The result for `CN(C)c1ncccc1CNC(=O)NCC(c1cccs1)N(C)C` (centres undefined) reads 31.55%; that for `N#Cc1ccc(C(=O)N2CCC3(CC2)C(=O)Nc2ccccc23)cn1`, 24.88%; that for `Cc1cc(C(=O)N2CCCS2(=O)=O)c(C)o1`, -15.41%.
With `Cc1cccc2cc(CO)c(N3Cc4cnc(C(C)(C)C)nc4C3)nc12`, the INHIBITION amounted to 30.89%.
As to `CCN(Cc1ccco1)C(=O)Nc1cc(C(F)(F)F)c[nH]c1=O`, the INHIBITION was 28.65%.
Take `O=C(O)C(c1ccc2c(c1)OCO2)N1CCCCCC1` (centres undefined): the INHIBITION turned out to be 59.48%.
`CN(C)c1cc(C(=O)N2CCCCC2CNS(C)(=O)=O)ccn1` (centres undefined): the INHIBITION is 53.11%.
With `CCN(C(=O)c1cc2c([nH]c1=O)CCCC2=O)C1CCCCC1`, the INHIBITION is listed as -58.06%.
Consider `N#Cc1ccccc1N1CCCN(C(=O)CCc2ccsc2)CC1`, for which the INHIBITION is recorded as -107.32%.
Consider `Cc1ccc(S(=O)(=O)NCCNC(=O)c2cncnc2C)cc1`, for which the INHIBITION was determined as 55.25%.
For `CCOCC1CN(Cc2ccoc2)Cc2nn(C)cc21` (centres undefined), the INHIBITION came out at -55.93%.
The result for `CN(C)C(=O)[C@H]1C[C@H]2CN(CCc3ccccc3)C[C@@H]1O2` reads 28.38%; that for `CCc1nccn1CCCNC(=O)CN1CCN(c2ncccn2)CC1`, 52.57%.
